The text below walks through data of PubChem BioAssay (NCATS).

The structures appear in SMILES notation. Results filed as inconclusive are left out. A number with no mark means an inactive call. Calls of active or inactive are those of the source. The call rests on the fitted dose curve; in most records, active means well fitted curve in the direction sought with a large enough effect; inconclusive means small, poorly fitted or top-dose-only effect, or another doubt; inactive means no such curve, though single readings can be large; an effect the other way counts as inactive or inconclusive.

The nature of test [1]: Quantitative High-Throughput drug screen in 47 multiple myeloma cell lines against the NCATS MIPE library collection: MMM1_PLB cell viability assay (AID 1918976). Further: nearly all actives have a fitted effect of over 35% in size. The essentials:
(§1)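 ATP-based luminescence (CellTiter-Glo, 5 min RT incubation) quantified surviving cells following two days' treatment with MIPE 4.0 agents at 37 °C, 5% CO2.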

Test [2] can be described thus: Quantitative High-Throughput drug screen in 47 multiple myeloma cell lines against the NCATS MIPE library collection: MM1S_ATCC cell viability assay (AID 1918980). Further: nearly all actives have a fitted effect of over 45% in size. The essentials: as §1
Test [3] is described as follows: Quantitative High-Throughput drug screen in 47 multiple myeloma cell lines against the NCATS MIPE library collection: KMS28PE_JCRB cell viability assay (AID 1918983). Further: nearly all actives have a fitted effect of over 35% in size. In short, it runs like this: as §1
Test [4] can be described thus: Quantitative High-Throughput drug screen in 47 multiple myeloma cell lines against the NCATS MIPE library collection: OPM1_PLB cell viability assay (AID 1918989). Further: nearly all actives have a fitted effect of over 40% in size.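 On viability (% of control): 100% = DMSO-only wells and 0% = media-only wells.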 In short, it runs like this: as §1
Test [5] can be described thus: Quantitative High-Throughput drug screen in 47 multiple myeloma cell lines against the NCATS MIPE library collection: SKMM1_PLB cell viability assay (AID 1919863). Further: nearly all actives have a fitted effect of over 35% in size. The conditions noted are these: SKMM1 myeloma viability, CellTiter-Glo ATP, 48 h; viability: stronger effect = lower value. The essentials: as §1
Test [6] can be described thus: Quantitative High-Throughput drug screen in 47 multiple myeloma cell lines against the NCATS MIPE library collection: U266_ATCC cell viability assay (AID 1919864). Further: nearly all actives have a fitted effect of over 35% in size. The essentials: as §1
Test [7] can be described thus: Quantitative High-Throughput drug screen in 47 multiple myeloma cell lines against the NCATS MIPE library collection: XG6_PLB cell viability assay (AID 1919865). Further: nearly all actives have a fitted effect of over 40% in size.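 On viability (% of control): 100% = DMSO-only wells and 0% = media-only wells.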 In short, it runs like this: as §1
Test [8] in a line: Quantitative High-Throughput drug screen in 47 multiple myeloma cell lines against the NCATS MIPE library collection: MOLP8_DSMZ cell viability assay (AID 1918977). Further: nearly all actives have a fitted effect of over 45% in size.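 On viability (% of control): 100% = DMSO-only wells and 0% = media-only wells without cells.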 The essentials: as §1
A short description of test [9]: Quantitative High-Throughput drug screen in 47 multiple myeloma cell lines against the NCATS MIPE library collection: MM1R_ATCC cell viability assay (AID 1918981). Further: nearly all actives have a fitted effect of over 35% in size. In short, it runs like this:
as §1

Test [10] in a line: Quantitative High-Throughput drug screen in 47 multiple myeloma cell lines against the NCATS MIPE library collection: LP1_DSMZ cell viability assay (AID 1918982). Further: nearly all actives have a fitted effect of over 35% in size. In short, it runs like this:
as §1

Test [11] in a line: Quantitative High-Throughput drug screen in 47 multiple myeloma cell lines against the NCATS MIPE library collection: L363_DSMZ cell viability assay (AID 1918984). Further: nearly all actives have a fitted effect of over 40% in size. To be noted: L363 myeloma viability, CellTiter-Glo ATP luminescence, 48 h; viability (% of control): at 45.8 µM (top of the series). The essentials: as §1
Test [12] in a line: Quantitative High-Throughput drug screen in 47 multiple myeloma cell lines against the NCATS MIPE library collection: OCIMY5_PLB cell viability assay (AID 1918988). Further: nearly all actives have a fitted effect of over 65% in size. The essentials: as §1
A short description of test [13]: Quantitative High-Throughput drug screen in 47 multiple myeloma cell lines against the NCATS MIPE library collection: NCIH929_DSMZ cell viability assay (AID 1918978). Further: nearly all actives have a fitted effect of over 35% in size. The essentials:
as §1

Test [14] is described as follows: Quantitative High-Throughput drug screen in 47 multiple myeloma cell lines against the NCATS MIPE library collection: KMS34_JCRB cell viability assay (AID 1918985). Further: nearly all actives have a fitted effect of over 40% in size. In short, it runs like this: as §1
A short description of test [15]: Quantitative High-Throughput drug screen in 47 multiple myeloma cell lines against the NCATS MIPE library collection: OCIMY1_PLB cell viability assay (AID 1918979). Further: nearly all actives have a fitted effect of over 35% in size.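 On viability: 100% = DMSO-only wells and 0% = cell-free media-only wells.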 In short, it runs like this:
as §1

A short description of test [16]: Quantitative High-Throughput drug screen in 47 multiple myeloma cell lines against the NCATS MIPE library collection: XG1_PLB cell viability assay (AID 1919866). Further: nearly all actives have a fitted effect of over 35% in size. In short, it runs like this:
as §1

A short description of test [17]: Quantitative High-Throughput drug screen in 47 multiple myeloma cell lines against the NCATS MIPE library collection: OCIMY7_PLB cell viability assay (AID 1918987). Further: nearly all actives have a fitted effect of over 65% in size. The conditions noted are these: OCI-MY7 myeloma viability, CellTiter-Glo ATP, 48 h; viability (% of DMSO): at 45.8 µM (top of the series). In short, it runs like this: as §1
(In ATP-based viability assays light output follows the ATP content of the culture.)
Potency means the concentration at half of the fitted maximal effect.

What is called viability is a read-out of living cells in per cent, often relative to untreated cells. On to `COc1ccc(CCN(C)CCCOc2ccc(S(=O)(=O)c3[nH]c4ccccc4c3C(C)C)cc2)cc1OC`, for which the Potency in test [1] is 9.35 µM (active); in test [2], 20.9 µM (active); in [3] it was 16.6 µM (active); in [4], 23.5 µM (active); in test [6], 18.7 µM (active); in test [7], 26.4 µM (active). Further, the viability in [5] is 110%.

Turning to `CCCCCCOC(=O)N=C(N)c1ccc(NCc2nc3cc(C(=O)N(CCC(=O)OCC)c4ccccn4)ccc3n2C)cc1`, the Potency in test [1] is 14.8 µM (active); in [8], 20.9 µM (active); in [9], 20.9 µM (active); in test [10] it was 14.8 µM (active); in test [11], 13.2 µM (active); in test [12], 20.9 µM (active). Moreover, the Potency in test [7] is 11.8 µM (active).

For `CCC[C@H](N[C@@H](C)C(=O)N1[C@@H]2CCCC[C@H]2C[C@H]1C(=O)O)C(=O)OCC`, the Potency entry in test [8], in test [13], in test [3], in test [14] and in test [4] was “inactive” throughout. In addition, in test [5], the Potency was 18.7 µM (active).

Turning to `CN(C)CCOc1cc(-c2cn[nH]c2)ccc1NC(=O)C1COc2ccccc2O1` (stereo unspecified), the Potency entry in [8] and in test [15] was “inactive” in each case. For the same compound, the Potency in test [13] was 18.7 µM (active); in [9], 13.2 µM (active); in test [3] it was 13.2 µM (active); in [14], 9.35 µM (active); in [16], 2.35 µM (active). The viability in test [5] was 131%.

In the case of `Cc1ccc(S(=O)(=O)Nc2nc3ccccc3nc2Nc2ccc3nsnc3c2)cc1`, the Potency is 3.63 µM (active) in test [1]; 6.45 µM (active) in [8]; 0.575 µM (active) in test [2]; 1.44 µM (active) in test [17]; 1.15 µM (active) in test [4]; 7.24 µM (active) in test [5]. Besides, the figures for the Potency in [7] and in [16] were 0.0724 µM (active) and 0.575 µM (active), respectively.

As to `CCCCC(C=O)NC(=O)C(CC(C)C)NC(=O)OCc1ccccc1` (stereo unspecified), the Potency was 6.62 µM (active) in test [1], 20.9 µM (active) in test [13] and 23.5 µM (active) in [3]. For the same compound, the Potency result in [15], in test [11] and in test [7] was “inactive” in each case.

Turning to `Cc1c(C(=O)Nc2ccc(N3C[C@@H](C)O[C@@H](C)C3)nc2)cccc1-c1ccc(OC(F)(F)F)cc1`, the Potency in test [1] was 11.8 µM (active); in test [8], 13.2 µM (active); in test [2], 14.8 µM (active); in test [10], 9.35 µM (active); in test [3], 13.2 µM (active); in test [12], 20.9 µM (active). Moreover, the Potency in test [5] is 26.4 µM (active); in [6], 5.9 µM (active).

For `CC(C)C[C@H](NC(=O)c1cc2ccccc2s1)C(=O)N1CCN(C(=O)[C@H](CO)NS(=O)(=O)c2ccc(Cl)cc2Cl)CC1`, the Potency in test [1] is 18.7 µM (active); in test [13], 26.4 µM (active); in [2] it was 23.5 µM (active); in test [9], 18.7 µM (active); in test [10] it was 26.4 µM (active); in [3], 23.5 µM (active). Moreover, the Potency in test [17] is 23.5 µM (active); in [12], 20.9 µM (active); in test [4], 20.9 µM (active); in test [6], 23.5 µM (active).

As to `CC(C)C[C@@H](N)[C@H](O)C(=O)N[C@H](C(=O)N[C@H](C(=O)N[C@@H](CC(=O)O)C(=O)O)C(C)C)C(C)C`, the Potency in test [1] was 1.66 µM (active); in test [2] it was 23.5 µM (active); in [4], 4.69 µM (active); in [7] it was 7.43 µM (active); in test [16], 2.64 µM (active). Moreover, the Potency result in [15], in [10], in [3], in [11] and in test [12] was “inactive” each time. Moreover, the viability in test [5] is 122%.

Turning to `CNc1nc(Nc2ccc(C(=O)N3CCOCC3)cc2OC)ncc1Cl`, the Potency is 13.2 µM (active) in test [1], 5.9 µM (active) in [9], 14.8 µM (active) in test [12] and 16.6 µM (active) in test [16]. For the same compound, the Potency result in test [15], in test [3], in test [17], in [4] and in test [6] was “inactive” throughout. In [5], the viability is 112%.

For `COc1cc2c(cc1OC)CC(=O)N(CCCN(C)C[C@H]1Cc3cc(OC)c(OC)cc31)CC2`, the Potency is 7.43 µM (active) in [1]; 0.332 µM (active) in test [13]; 16.6 µM (active) in test [2]; 11.8 µM (active) in [9]; 16.6 µM (active) in test [12]. Further, the Potency result in [3], in test [7] and in test [16] was “inactive” throughout.

On to `CN[C@@H]1[C@@H](O)[C@@H](O[C@@H]2[C@@H](O)[C@H](O[C@H]3O[C@H](CN)[C@@H](O)[C@H](O)[C@@H]3O)[C@@H](N)C[C@@H]2NC(=O)[C@@H](O)CN)OC[C@]1(C)O`, for which the Potency in test [1] is 5.26 µM (active); in test [6], 18.7 µM (active). Moreover, the Potency result in test [13], in test [15], in test [9], in test [10], in [3] and in test [7] was “inactive” each time. For the same compound, the Potency entry in test [16] was “inactive”.

For `COc1cc(Cl)cn2c(-c3cccc(NC4CNC4)n3)cnc12`, the Potency is 20.9 µM (active) in test [1]; 16.6 µM (active) in test [9]; 20.9 µM (active) in [3]; 9.35 µM (active) in [17]; 13.2 µM (active) in test [12]; 9.35 µM (active) in test [5]. Further, the Potency is 2.96 µM (active) in test [7] and 11.8 µM (active) in test [16].

`O=C1NC(=O)C(=Cc2ccc(-c3ccc(F)cc3O)o2)S1`: the Potency in test [1] was 2.96 µM (active); in test [2] it was 16.6 µM (active); in [11], 0.833 µM (active); in [17], 3.72 µM (active); in test [4], 14.8 µM (active); in test [7], 2.35 µM (active). The Potency entry in test [15] is “inactive”.

Regarding `NC(=O)c1ccc(N(C(N)=O)c2c(F)cccc2F)nc1-c1ccc(F)cc1F`, the Potency entry in [1], in test [15], in [9], in test [10], in test [3] and in test [6] was “inactive” each time. The Potency is 5.26 µM (active) in [13], 1.48 µM (active) in test [7] and 2.96 µM (active) in [16].

In the case of `CC1=C[C@@H]2[C@@H]([C@@H](O)C[C@@]3(C)[C@H]2C[C@@H](C)[C@]3(O)C(=O)CO)[C@@]2(C)Cc3cnn(-c4ccccc4)c3C=C12`, the Potency is 20.9 µM (active) in test [1]; 23.5 µM (active) in test [15]; 0.0083 µM (active) in test [2]; 20.9 µM (active) in [9]; 0.0332 µM (active) in test [11]; 23.5 µM (active) in [14]. Also, the Potency in test [17] was 9.35 µM (active); in [12], 1.87 µM (active); in test [5], 18.7 µM (active); in test [6], 20.9 µM (active); in test [7], 20.9 µM (active).

As for `Oc1ccc(C=Cc2cc(O)cc(O)c2)cc1`, the Potency was 16.6 µM (active) in test [1], 16.6 µM (active) in test [9], 5.26 µM (active) in [14] and 13.2 µM (active) in test [12]. Besides, the Potency result in test [13], in test [15], in test [3] and in test [4] was “inactive” throughout.
